# Measurements: PubChem BioAssay (NCATS)
# Records with an inconclusive call do not appear. Activity calls are given as the source filed them. Calls follow the shape of the dose curve; as a rule, active = well fitted cell-killing curve with a large enough effect; inconclusive = small, poorly fitted or top-dose-only effect, or effect the other way; inactive = no such curve, though single readings can be large or run the other way.
# Assay: Quantitative High-Throughput drug screen in 47 multiple myeloma cell lines against the NCATS MIPE library collection: AMO1_DSMZ cell viability assay (AID 1918927; also: nearly all actives have a fitted effect of over 30% in size)
# Details: AMO1 myeloma cells viability, CellTiter-Glo ATP luminescence, 48 h; series mostly up to 45.8 µM
# Description: PI: Beverly A. Mock Ph.D.
# Laboratory of Cancer Biology and Genetics,
# Center for Cancer Research, National Cancer Institute,
# National Institute of Health, Bethesda, Maryland
# Drug resistance and disease progression are common in multiple myeloma (MM) patients, underscoring the need for new therapeutic combinations. […] We hypothesized that effective combinations would reduce MYC expression and enhance p16 activity. […] These preclinical data identify potentially useful drug combinations for evaluation in drug-resistant MM and reveal potential mechanisms of combined drug sensitivity.
# Described herein is the primary MIPE qHTS used to cherrypick compounds. Validated compounds were then further tested for potential synergistic activiy.
# [1] Peat TJ, Gaikwad SM, Dubois W, Gyabaah-Kessie N, Zhang S, Gorjifard S, Phyo Z, Andres M, Hughitt VK, Simpson RM, Miller MA, Girvin AT, Taylor A, Williams D, D'Antonio N, Zhang Y, Rajagopalan A, Flietner E, Wilson K, Zhang X, Shinn P, Klumpp-Thomas C, McKnight C, Itkin Z, Chen L, Kazandijian D, Zhang J, Michalowski AM, Simmons JK, Keats J, Thomas CJ, Mock BA. Drug combinations identified by high-throughput screening promote cell cycle transition and upregulate Smad pathways in myeloma. Cancer Lett. 2023 Aug 1;568:216284. doi: 10.1016/j.canlet.2023.216284. Epub 2023 Jun 24. PMID: 37356470; PMCID: PMC10408729.
# SEQUENCE No. (e.g., 1, 2, 3, etc.); […] (e.g., Cells, Incubation, Reagent, etc.); VALUE and DESCRIPTION.
# 1; Cells; 5 uL; white, solid bottom 1536-well Greiner assay plate.
# 2; Compounds; 23 nL; Kalypsis pin tool (Wako USA) equipped with a 1536-well pin head to transfer to the assay plates.
# 3; Incubation; 48 hours; 37C incubation.
# 4; Reagent;5uL; CellTiter Glo (Promega).
# 5; Detector; 425V; Luminescence; Viewlux PerkinElmer.
# NOTES (numbers refer to Sequence numbers above)
# 1. The cell-based screening methods employed in this study were like those previously published. Briefly, the corresponding myeloma cell lines were screened in 1,536-well plates with 500 cells, 5-uL per well for inhibition of cell viability (assessed by measuring ATP levels with CellTiterGlo).
# 2. NCATS MIPE 4.0 library of approved and investigational drugs were added using the Kalypsis pin tool. Wells treated with DMSO only for 100% viability and media only wells for 0% viability were used as controls.
# 3. The assay plates were covered and incubated for 48 hours in a 37C, 5% CO2 incubator with controlled humidity.
# 4. After 48 hours, CellTilter-GloTM luminescent substrate mix (Promega) reagent was added to the assay plate and plates we incubated for 5 min at room temperature.
# 5. Signal was measured as median relative luminescence units on a ViewLux (PerkinElmer) multiplate reader.
# [1] Heske CM, Davis MI, Baumgart JT, Wilson K, Gormally MV, Chen L, Zhang X, Ceribelli M, Duveau DY, Guha R, Ferrer M, Arnaldez FI, Ji J, Tran HL, Zhang Y, Mendoza A, Helman LJ, Thomas CJ. Matrix Screen Identifies Synergistic Combination of PARP Inhibitors and Nicotinamide Phosphoribosyltransferase (NAMPT) Inhibitors in Ewing Sarcoma. Clin Cancer Res. 2017 Dec 1;23(23):7301-7311. doi: 10.1158/1078-0432.CCR-17-1121. Epub 2017 Sep 12. PMID: 28899971; PMCID: PMC6636827.
# Potency is read from the fitted curve at half-maximal effect.
row,SMILES,Potency
1,Cc1c(CN2CCN(S(C)(=O)=O)CC2)sc2c(N3CCOCC3)nc(-c3cnc(N)nc3)nc12,93.5 nM (active)
2,Cc1cn2cc(C(=O)N(C)CCO)cc(N[C@@H]3CCOc4cccc(C)c43)c2n1,inactive
3,CC(=O)SC[C@@H](C)C(=O)N1CCC[C@H]1C(=O)N[C@@H](Cc1ccccc1)C(=O)O,inactive
4,COc1cc2ncnc(Nc3ccc(F)c(Cl)c3)c2cc1NC(=O)C=CCN1CCCCC1,2960 nM (active)
5,Nc1ccccc1NC(=O)c1ccc(CNc2nccc(-c3cccnc3)n2)cc1,590 nM (active)
6,O=C(Cc1ccc(-c2ccc(OCCN3CCOCC3)cc2)cn1)NCc1ccccc1,13.2 nM (active)
7,CCCCOc1c(C(=O)c2c(F)cc(C)cc2F)cnc2n[nH]cc12,1660 nM (active)
8,COc1cc(C(=O)N2CCC(N3CCN(C)CC3)CC2)ccc1Nc1ncc2c(n1)N(C)c1ccccc1C(=O)N2C,2350 nM (active)
9,Cn1c2ccccc2c2c3c(c4c5ccccc5n(CCC#N)c4c21)CNC3=O,935 nM (active)
10,O=C(O)c1ccc2c(c1)nc(Nc1cccc(Cl)c1)c1ccncc12,5900 nM (active)
11,CCS(=O)(=O)c1cccc(-c2cc(C(=O)NC3CCN(C)CC3)c(C)c3[nH]c4ncc(C)cc4c23)c1,9350 nM (active)
12,CC=C1NC(=O)[C@H]2CSSCCC=C[C@H](CC(=O)N[C@H](C(C)C)C(=O)N2)OC(=O)[C@H](C(C)C)NC1=O,14.8 nM (active)
13,CC(C)c1nn(-c2c(Cl)cccc2Cl)c2nc(Cc3ccc(OCCO)cc3)[nH]c(=O)c12,inactive
14,C=CCn1c(=O)c2cnc(Nc3ccc(N4CCN(C)CC4)cc3)nc2n1-c1cccc(C(C)(C)O)n1,590 nM (active)
15,Nc1ccccc1NC(=O)c1ccc(CNC(=O)OCc2cccnc2)cc1,833 nM (active)
16,CN1CCN(c2ccc3nc(-c4c(N)c5c(F)cccc5[nH]c4=O)[nH]c3c2)CC1,11800 nM (active)
17,CC(C)(O)CCc1ccc(OCc2cc(-c3cccc(OC(F)F)c3)c3ncccc3c2)cc1,inactive
18,CNC(=O)c1ccccc1Nc1nc(Nc2ccc(N3CCOCC3)cc2OC)ncc1Cl,418 nM (active)
19,CC[C@@H]1C(=O)N(C)c2cnc(Nc3ccc(C(=O)NC4CCN(C)CC4)cc3OC)nc2N1C1CCCC1,83.3 nM (active)
20,CC(C)(C)OC(=O)Nc1ccc(-c2cc(C(=O)NCCCCCCC(=O)NO)no2)cc1,590 nM (active)

row,SMILES,Potency
1,COc1ccc(OC)c(-c2nnc3ccc(-c4ccc(OC)c(O[C@@H]5CCOC5)c4)nn23)c1,26400 nM (active)
2,O=C(O)c1ccc2cc(-c3ccc(O)c(C45CC6CC(CC(C6)C4)C5)c3)ccc2c1,1320 nM (active)
3,CC(C)C[C@H](NC(=O)CNC(=O)c1cc(Cl)ccc1Cl)B(O)O,46.9 nM (active)
4,COCCOc1ccc2c(c1)ncn2-c1ccc2cccc(N3CCC(N)CC3)c2n1,2090 nM (active)
5,NC1(Cc2ccc(Cl)cc2)CCN(c2ncnc3[nH]ccc23)CC1,2090 nM (active)
6,O=C(CCCCCCNC(=O)c1cnc(N(c2ccccc2)c2ccccc2)nc1)NO,4690 nM (active)
7,CCC(=C(c1ccccc1)c1ccc(OCCN(C)C)cc1)c1ccccc1,18700 nM (active)
8,CCn1nnc2c(N3CCOCC3)nc(-c3ccc(NC(=O)Nc4ccc(C(=O)N5CCN(C)CC5)cc4)cc3)nc21,52.6 nM (active)
9,Cc1cc(C(=O)N2CCN(c3cccc(Cl)c3)CC2)n(-c2ccccc2)n1,33.2 nM (active)
10,COc1ccc(C=Cc2cc(OC)c(OC)c(OC)c2)cc1O,inactive
11,Nc1nccc(Oc2ccc(NC(=O)c3c[nH]cc(-c4ccc(F)cc4)c3=O)cc2F)c1Cl,2350 nM (active)
12,Cc1cc(Nc2cc(N3CCN(C)CC3)nc(C=Cc3ccccc3)n2)n[nH]1,8550 nM (active)
13,Fc1cc(-c2cccc3ncc(-c4cnn(C5CCNCC5)c4)nc23)cc(F)c1CN1CCOCC1,8330 nM (active)
14,c1ccc2c(CCNc3ccc(Nc4ccncc4)cc3)c[nH]c2c1,1480 nM (active)
15,CC1(C)CCC(c2ccc(Cl)cc2)=C(CN2CCN(c3ccc(C(=O)NS(=O)(=O)c4ccc(N[C@H](CCN5CCOCC5)CSc5ccccc5)c(S(=O)(=O)C(F)(F)F)c4)cc3)CC2)C1,3720 nM (active)
16,CC1(O)CC(c2nc(-c3ccc4ccc(-c5ccccc5)nc4c3)c3c(N)nccn23)C1 (stereo not given),2960 nM (active)
17,CCc1c2c(nc3ccc(O)cc13)-c1cc3c(c(=O)n1C2)COC(=O)[C@]3(O)CC,11.8 nM (active)
18,CC[C@H](CO)Nc1nc(NCc2ccccc2)c2ncn(C(C)C)c2n1,9350 nM (active)
19,CC1(C)CC(=O)c2c(C(F)(F)F)nn(-c3ccc(C(N)=O)c(NC4CCC(OC(=O)CN)CC4)c3)c2C1 (stereo not given),148 nM (active)
20,CN(C)CC(C)(C)CNc1nn2c(-c3ccccc3)nnc2cc1C1CCC1,2960 nM (active)
